# Assay results as given in the supplement of paper PMC4022240.
# ± gives the standard deviation.
# T1: HaloTag-ATRX ADD domain (163-292)
# T1 chain: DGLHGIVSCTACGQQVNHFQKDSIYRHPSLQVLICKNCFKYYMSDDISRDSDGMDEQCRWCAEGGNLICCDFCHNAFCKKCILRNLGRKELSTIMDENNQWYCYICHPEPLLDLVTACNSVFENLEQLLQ
# Assays:
# Test in all cases: peptide microarray binding signal (635 nm), min-max normalized on array (fraction of array maximum); higher = stronger binding
# [1] = target: T1, HaloTag-ATRX ADD domain (163-292)
# Summary of the method: (§1)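 For each library, binding signal was taken as the triplicate-spot mean intensity and then min-max scaled. Spots of histone 13-mer peptide–cellulose conjugates on nitrocellulose, printed in triplicate with a Cy3 tracer, were probed for 1 h at 4°C with either biotin-labelled HaloTag reader fusions (10 nM to 1 μM) and streptavidin-Alexa Fluor 647 or rabbit histone antibodies (1:10,000 to 1:2,000) and anti-rabbit Alexa 647. Readout at 635 nm came from an Axon GenePix 4000B.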
# [2] = target: HaloTag-ING2 PHD (mouse Ing2 200-280)
# Summary of the method: as §1
# [3] = target: anti-H3K4me3 antibody ab8580
# Summary of the method: as §1
# [4] = target: anti-H3K9me3 antibody ab8898
# Summary of the method: as §1
# [5] = peptide region: H3 11-23, peptide modifications: H3K14ac H3R17me2a, binder concentration: 1:2,000 dilution
# [6] = peptide region: H3 11-23, peptide modifications: H3K14ac H3R17me2a, binder concentration: 1:10,000 dilution
# [7] = peptide region: H3 5-17, peptide modifications: H3T11ph H3K14me2, binder concentration: 1:2,000 dilution
# [8] = peptide region: H3 5-17, peptide modifications: H3T11ph H3K14me2, binder concentration: 1:10,000 dilution
# [9] = peptide region: H3 5-17, peptide modifications: H3T11ph H3K14me1, binder concentration: 1:2,000 dilution
# [10] = peptide region: H3 5-17, peptide modifications: H3T11ph H3K14me1, binder concentration: 1:10,000 dilution
# [11] = peptide region: H3 11-23, peptide modifications: H3K14ac, binder concentration: 1:2,000 dilution
# [12] = peptide region: H3 11-23, peptide modifications: H3K14ac, binder concentration: 1:10,000 dilution
# [13] = peptide region: H3 5-17, peptide modifications: H3S10ph H3K14me3, binder concentration: 1:2,000 dilution
# [14] = peptide region: H3 5-17, peptide modifications: H3S10ph H3K14me3, binder concentration: 1:10,000 dilution
# [15] = peptide region: H3 11-23, peptide modifications: H3K14ac H3K18me3, binder concentration: 1:2,000 dilution
# [16] = peptide region: H3 11-23, peptide modifications: H3K14ac H3K18me3, binder concentration: 1:10,000 dilution
# [17] = peptide region: H3 11-23, peptide modifications: H3K14ac H3K18me1, binder concentration: 1:2,000 dilution
# [18] = peptide region: H3 11-23, peptide modifications: H3K14ac H3K18me1, binder concentration: 1:10,000 dilution
# [19] = peptide region: H3 11-23, peptide modifications: H3K14ac H3K18me2, binder concentration: 1:2,000 dilution
# [20] = peptide region: H3 11-23, peptide modifications: H3K14ac H3K18me2, binder concentration: 1:10,000 dilution
# [21] = peptide region: H3 5-17, peptide modifications: H3S10ph, binder concentration: 1:2,000 dilution
# [22] = peptide region: H3 5-17, peptide modifications: H3S10ph, binder concentration: 1:10,000 dilution
# [23] = peptide region: H3 11-23, peptide modifications: H3K14ac H3R17cit, binder concentration: 1:2,000 dilution
# [24] = peptide region: H3 11-23, peptide modifications: H3K14ac H3R17cit, binder concentration: 1:10,000 dilution
binder,measurement,setting,value
TGGKAPRKQLATK [H3 11-23 T G G Kac A P Rme2a K Q L A T K],peptide microarray binding signal,"[1]; peptide region: H3 11-23, peptide modifications: H3K14ac H3R17me2a, binder concentration: 50 nM",0.00981 ± 0.001
same,peptide microarray binding signal,"[1]; peptide region: H3 11-23, peptide modifications: H3K14ac H3R17me2a, binder concentration: 500 nM",0.0127 ± 0.00086
same,peptide microarray binding signal,"[2]; peptide region: H3 11-23, peptide modifications: H3K14ac H3R17me2a, binder concentration: 10 nM",0.0112 ± 0.00063
same,peptide microarray binding signal,"[2]; peptide region: H3 11-23, peptide modifications: H3K14ac H3R17me2a, binder concentration: 100 nM",0.0221 ± 0.00099
same,peptide microarray binding signal,[3]; [5],0.00436 ± 0.00064
same,peptide microarray binding signal,[3]; [6],0.00445 ± 0.00022
same,peptide microarray binding signal,[4]; [5],0.00344 ± 0.00027
same,peptide microarray binding signal,[4]; [6],0.002479 ± 2.2e-05
QTARKSTGGKAPR [H3 5-17 Q T A R K S Tph G G Kme2 A P R],peptide microarray binding signal,"[1]; peptide region: H3 5-17, peptide modifications: H3T11ph H3K14me2, binder concentration: 50 nM",0.00216 ± 8e-05
same,peptide microarray binding signal,"[1]; peptide region: H3 5-17, peptide modifications: H3T11ph H3K14me2, binder concentration: 500 nM",0.00505 ± 0.00083
same,peptide microarray binding signal,"[2]; peptide region: H3 5-17, peptide modifications: H3T11ph H3K14me2, binder concentration: 10 nM",0.00239 ± 0.00024
same,peptide microarray binding signal,"[2]; peptide region: H3 5-17, peptide modifications: H3T11ph H3K14me2, binder concentration: 100 nM",0.00213 ± 0.00021
same,peptide microarray binding signal,[3]; [7],0.00496 ± 0.0019
same,peptide microarray binding signal,[3]; [8],0.00605 ± 0.0024
same,peptide microarray binding signal,[4]; [7],0.00177 ± 0.00016
same,peptide microarray binding signal,[4]; [8],0.00248 ± 0.00058
QTARKSTGGKAPR [H3 5-17 Q T A R K S Tph G G Kme A P R],peptide microarray binding signal,"[1]; peptide region: H3 5-17, peptide modifications: H3T11ph H3K14me1, binder concentration: 50 nM",0.00301 ± 0.00011
same,peptide microarray binding signal,"[1]; peptide region: H3 5-17, peptide modifications: H3T11ph H3K14me1, binder concentration: 500 nM",0.00562 ± 0.00013
same,peptide microarray binding signal,"[2]; peptide region: H3 5-17, peptide modifications: H3T11ph H3K14me1, binder concentration: 10 nM",0.00466 ± 0.00013
same,peptide microarray binding signal,"[2]; peptide region: H3 5-17, peptide modifications: H3T11ph H3K14me1, binder concentration: 100 nM",0.00496 ± 0.00066
same,peptide microarray binding signal,[3]; [9],0.00106 ± 2.3e-05
same,peptide microarray binding signal,[3]; [10],0.0012 ± 3.2e-05
same,peptide microarray binding signal,[4]; [9],0.00112 ± 2.3e-05
same,peptide microarray binding signal,[4]; [10],0.000807
TGGKAPRKQLATK [H3 11-23 T G G Kac A P R K Q L A T K],peptide microarray binding signal,"[1]; peptide region: H3 11-23, peptide modifications: H3K14ac, binder concentration: 50 nM",0.0069 ± 0.00019
same,peptide microarray binding signal,"[1]; peptide region: H3 11-23, peptide modifications: H3K14ac, binder concentration: 500 nM",0.032 ± 0.0024
same,peptide microarray binding signal,"[2]; peptide region: H3 11-23, peptide modifications: H3K14ac, binder concentration: 10 nM",0.0291 ± 0.0036
same,peptide microarray binding signal,"[2]; peptide region: H3 11-23, peptide modifications: H3K14ac, binder concentration: 100 nM",0.0427 ± 0.0088
same,peptide microarray binding signal,[3]; [11],0.00429 ± 0.00017
same,peptide microarray binding signal,[3]; [12],0.00314 ± 0.00047
same,peptide microarray binding signal,[4]; [11],0.00606 ± 0.00038
same,peptide microarray binding signal,[4]; [12],0.00392 ± 0.00032
QTARKSTGGKAPR [H3 5-17 Q T A R K Sph T G G Kme3 A P R],peptide microarray binding signal,"[1]; peptide region: H3 5-17, peptide modifications: H3S10ph H3K14me3, binder concentration: 50 nM",0.005486 ± 5.1e-05
same,peptide microarray binding signal,"[1]; peptide region: H3 5-17, peptide modifications: H3S10ph H3K14me3, binder concentration: 500 nM",0.0236 ± 0.0018
same,peptide microarray binding signal,"[2]; peptide region: H3 5-17, peptide modifications: H3S10ph H3K14me3, binder concentration: 10 nM",0.0113 ± 0.0025
same,peptide microarray binding signal,"[2]; peptide region: H3 5-17, peptide modifications: H3S10ph H3K14me3, binder concentration: 100 nM",0.014 ± 0.0073
same,peptide microarray binding signal,[3]; [13],0.0516 ± 0.0021
same,peptide microarray binding signal,[3]; [14],0.0433 ± 0.025
same,peptide microarray binding signal,[4]; [13],0.132 ± 0.038
same,peptide microarray binding signal,[4]; [14],0.0759 ± 0.013
TGGKAPRKQLATK [H3 11-23 T G G Kac A P R Kme3 Q L A T K],peptide microarray binding signal,"[1]; peptide region: H3 11-23, peptide modifications: H3K14ac H3K18me3, binder concentration: 50 nM",0.00953 ± 0.0014
same,peptide microarray binding signal,"[1]; peptide region: H3 11-23, peptide modifications: H3K14ac H3K18me3, binder concentration: 500 nM",0.00948 ± 0.00024
same,peptide microarray binding signal,"[2]; peptide region: H3 11-23, peptide modifications: H3K14ac H3K18me3, binder concentration: 10 nM",0.00841 ± 0.00063
same,peptide microarray binding signal,"[2]; peptide region: H3 11-23, peptide modifications: H3K14ac H3K18me3, binder concentration: 100 nM",0.0201 ± 0.0018
same,peptide microarray binding signal,[3]; [15],0.931 ± 0.11
same,peptide microarray binding signal,[3]; [16],0.499 ± 0.075
same,peptide microarray binding signal,[4]; [15],0.0555 ± 0.018
same,peptide microarray binding signal,[4]; [16],0.016 ± 0.00022
TGGKAPRKQLATK [H3 11-23 T G G Kac A P R Kme Q L A T K],peptide microarray binding signal,"[1]; peptide region: H3 11-23, peptide modifications: H3K14ac H3K18me1, binder concentration: 50 nM",0.00759 ± 8.2e-05
same,peptide microarray binding signal,"[1]; peptide region: H3 11-23, peptide modifications: H3K14ac H3K18me1, binder concentration: 500 nM",0.012 ± 0.00073
same,peptide microarray binding signal,"[2]; peptide region: H3 11-23, peptide modifications: H3K14ac H3K18me1, binder concentration: 10 nM",0.0187 ± 0.0021
same,peptide microarray binding signal,"[2]; peptide region: H3 11-23, peptide modifications: H3K14ac H3K18me1, binder concentration: 100 nM",0.0405 ± 0.011
same,peptide microarray binding signal,[3]; [17],0.0114 ± 0.0027
same,peptide microarray binding signal,[3]; [18],0.00725 ± 0.00036
same,peptide microarray binding signal,[4]; [17],0.00275 ± 0.00016
same,peptide microarray binding signal,[4]; [18],0.00219 ± 0.0001
TGGKAPRKQLATK [H3 11-23 T G G Kac A P R Kme2 Q L A T K],peptide microarray binding signal,"[1]; peptide region: H3 11-23, peptide modifications: H3K14ac H3K18me2, binder concentration: 50 nM",0.00727 ± 0.00061
same,peptide microarray binding signal,"[1]; peptide region: H3 11-23, peptide modifications: H3K14ac H3K18me2, binder concentration: 500 nM",0.0126 ± 0.00024
same,peptide microarray binding signal,"[2]; peptide region: H3 11-23, peptide modifications: H3K14ac H3K18me2, binder concentration: 10 nM",0.0171 ± 0.0046
same,peptide microarray binding signal,"[2]; peptide region: H3 11-23, peptide modifications: H3K14ac H3K18me2, binder concentration: 100 nM",0.031 ± 0.014
same,peptide microarray binding signal,[3]; [19],0.0176 ± 0.0051
same,peptide microarray binding signal,[3]; [20],0.0145 ± 0.0016
same,peptide microarray binding signal,[4]; [19],0.00399 ± 0.00012
same,peptide microarray binding signal,[4]; [20],0.00346 ± 0.0001
QTARKSTGGKAPR [H3 5-17 Q T A R K Sph T G G K A P R],peptide microarray binding signal,"[1]; peptide region: H3 5-17, peptide modifications: H3S10ph, binder concentration: 50 nM",0.00589 ± 6.1e-05
same,peptide microarray binding signal,"[1]; peptide region: H3 5-17, peptide modifications: H3S10ph, binder concentration: 500 nM",0.0117 ± 0.0012
same,peptide microarray binding signal,"[2]; peptide region: H3 5-17, peptide modifications: H3S10ph, binder concentration: 10 nM",0.00955 ± 0.00078
same,peptide microarray binding signal,"[2]; peptide region: H3 5-17, peptide modifications: H3S10ph, binder concentration: 100 nM",0.0203 ± 0.002
same,peptide microarray binding signal,[3]; [21],0.00142 ± 0.0001
same,peptide microarray binding signal,[3]; [22],0.0024 ± 0.00015
same,peptide microarray binding signal,[4]; [21],0.000785 ± 1.3e-05
same,peptide microarray binding signal,[4]; [22],0.0011 ± 1.1e-05
TGGKAPRKQLATK [H3 11-23 T G G Kac A P Rcit K Q L A T K],peptide microarray binding signal,"[1]; peptide region: H3 11-23, peptide modifications: H3K14ac H3R17cit, binder concentration: 50 nM",0.00671 ± 0.00027
same,peptide microarray binding signal,"[1]; peptide region: H3 11-23, peptide modifications: H3K14ac H3R17cit, binder concentration: 500 nM",0.013 ± 0.00041
same,peptide microarray binding signal,"[2]; peptide region: H3 11-23, peptide modifications: H3K14ac H3R17cit, binder concentration: 10 nM",0.018 ± 0.0015
same,peptide microarray binding signal,"[2]; peptide region: H3 11-23, peptide modifications: H3K14ac H3R17cit, binder concentration: 100 nM",0.0345 ± 0.0076
same,peptide microarray binding signal,[3]; [23],0.00517 ± 0.00085
same,peptide microarray binding signal,[3]; [24],0.00297 ± 0.00013
same,peptide microarray binding signal,[4]; [23],0.00171 ± 5.6e-05
same,peptide microarray binding signal,[4]; [24],0.00127 ± 1.3e-05
